Screening results: PubChem BioAssay, Sanford-Burnham Center for Chemical Genomics
Mac1 fbg inh: inhibitors of human CD11b/CD18 binding to fibrinogen. P05107+P11215. K562 CD11b/CD18 adhesion to fibrinogen, ATPlite luminescence; Mn2+ added to activate the integrin. inhibition, % at 10 µM. hit rate 0.54% among 93,000. AID 1497;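 active = primary inhibition of 50% or more at 10 µM, then 40% or more on retest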
CYP2C9 activ: increases human cytochrome P450 2C9 activity | AID 1024 | hit rate 1.4% among 96,000 | activation factor at 5 µM | P11712 | recombinant CYP2C9, luciferin-H conversion, luminescence; hits give high values; factor 1 = untreated enzyme, 0 = blocked;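 active = activation factor of 2 or more for CYP2C9 at a 5 µM dose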;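 note: 0 = sulfaphenazole-blocked wells and 1 = vehicle-only wells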
Target sequence (P11712 whole entry, looked up): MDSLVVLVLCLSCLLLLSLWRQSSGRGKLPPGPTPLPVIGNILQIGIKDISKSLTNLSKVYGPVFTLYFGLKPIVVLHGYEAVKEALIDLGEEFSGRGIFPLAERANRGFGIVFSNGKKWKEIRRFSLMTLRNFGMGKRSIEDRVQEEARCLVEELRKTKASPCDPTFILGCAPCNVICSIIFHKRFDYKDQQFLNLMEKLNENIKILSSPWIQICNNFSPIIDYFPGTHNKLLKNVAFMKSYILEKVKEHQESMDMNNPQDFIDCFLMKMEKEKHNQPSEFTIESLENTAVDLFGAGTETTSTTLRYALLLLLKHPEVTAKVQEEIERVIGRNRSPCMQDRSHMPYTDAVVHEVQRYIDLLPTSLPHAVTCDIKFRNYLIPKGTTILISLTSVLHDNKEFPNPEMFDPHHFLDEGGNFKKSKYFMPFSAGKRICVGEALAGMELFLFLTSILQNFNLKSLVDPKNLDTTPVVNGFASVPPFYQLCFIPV
CD11b adhes enh: enhancers of human CD11b/CD18 binding to fibrinogen. P05107+P11215. K562 CD11b/CD18 adhesion to fibrinogen, ATPlite luminescence. activation, % at 10 µM. hit rate 0.07% among 93,000. AID 1499;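 active = 10 µM primary screen giving 50% or more activity, confirmed by 40% or more on retest at that dose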
CYP2C19 act: increases human CYP2C19 enzyme activity; P33261; recombinant CYP2C19, luciferin-H EGE luminescence; hits give high values; 0 = fully inhibited enzyme, 1 = untreated enzyme; activation factor at 5 µM; 96,000 tested, under 10 active;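 active = activation factor of at least 2 at 5 µM in the primary screen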;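 note: 0 = wells with 2.5 mM tranylcypromine and 1 = vehicle-only wells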
CYP2C9 inhib: blocks human cytochrome P450 2C9 | P11712 | CYP2C9 Supersomes, luciferin-H conversion, luminescence | inhibition, % at 5 µM | hit rate 20% among 96,000;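 active = blocking of liver enzyme CYP2C9 beyond about 50% at 5 µM, limit read from the data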
CYP2C19 inhib: inhibitors of human CYP2C19; inhibition, % at 5 µM; hit rate 21% among 96,000; P33261; CYP2C19 Supersomes, luciferin-H EGE luminescence, 30 min;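 active = CYP2C19 inhibition above a set limit at 5 µM in the primary screen, cut at about 50% in these data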;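 note: plate controls were negative control wells for no effect and 2.5 mM tranylcypromine positive control for full effect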
Active calls of the source: *; · = no result given. Hits are enriched below; roughly 28% of the tested compounds scored in any of these assays.

SMILES	Mac1 fbg inh	CYP2C9 activ	CD11b adhes enh	CYP2C19 act	CYP2C9 inhib	CYP2C19 inhib
COc1ccc(C(=O)CC(c2ccccc2)C2CCCCC2=O)cc1 (configuration not stated)	-6.1	0.3	-2.4	0.8	72.6*	20.3
Nc1nc(N)nc(-c2ccc(Oc3ccccc3)cc2)n1	8.0	0.5	1.8	0.7	51.3*	33.5
Cc1ccccc1N=C1NC(=O)CC(c2ccccc2)S1 (configuration not stated)	11.6	0.7	-1.2	0.4	32.4	62.8*
CCOc1ccccc1NC(=O)N1CCC(C(=O)c2ccc(F)cc2)CC1	-8.3	2.5*	-5.3	0.2	-152.8	83.1*
COc1ccc(NCCNc2ccc(OC)cc2)cc1	·	0.9	·	0.4	12.4	56.5*
O=C(NNS(=O)(=O)c1ccccc1)c1cnn(-c2ccccc2)c1-n1cccc1	·	0.5	·	0.8	47.4	24.5
O=C(Nc1ccncc1)Nc1ccccn1	-29.6	0.3	-5.0	0.1	67.7*	91.2*
COc1ccccc1CN1C(=O)c2cccc3cccc(c23)C1=O	-0.4	·	-3.1	·	·	·
Cc1ccc(OCc2ccc(C(=O)Nc3nc4ccccc4n3C)o2)c([N+](=O)[O-])c1	-7.5	·	3.3	·	·	·
CCOC(=O)c1[nH]c(C)c(C(=O)Nc2ccc(Cl)cc2)c1C	-14.5	1	1.7	0.9	2.7	13.8
COc1ccc(N2CCN(C(=O)Cn3c(=O)[nH]c4ccsc4c3=O)CC2)cc1	15.9	1.1	2.1	1.1	-12.2	-8.7
COc1cccc(N2CCN(C(=S)NCc3ccco3)CC2)c1	·	0.3	·	0.5	67.5*	53.0*
Cc1ccc(C(=O)Nn2cnc3scc(-c4cccs4)c3c2=O)c(O)c1	26.0	0.6	-4.1	1.1	36.1	-10.5
Cc1cc2n(n1)C(c1ccc3c(c1)OCO3)Nc1c(C)cccc1-2 (configuration not stated)	-27.4	0.1	-3.7	0	92.2*	98.5*
O=C(CNS(=O)(=O)c1ccc(C(=O)N2CCCCC2)cc1)N1CCCCC1	-9.1	1.2	-4.5	0.9	-16.5	5.3
CCc1ccc2c(c1)cc(CN(C(=S)Nc1cccc(C)c1)C1CC1)c1nnnn12	·	0.3	·	1	67.6*	0.7
Cc1sc2ncnc(SCC(=O)c3ccc(Cl)s3)c2c1C	5.3	0.8	2.8	0.8	15.9	15.2
CCOC(=O)c1cccc(NC2c3ccccc3C(=O)N2Cc2ccco2)c1 (configuration not stated)	55.6	0.6	-9.7	0.6	43.6	39.4
CSc1nsc(SCC(=O)Nc2cccc(C(C)=O)c2)n1	-0.4	0.5	-0.7	0.7	51.2*	31.6
COc1cc(C2C(C(=O)OC(C)C)=C(C)Nc3ncnn32)cc(OC)c1OC (configuration not stated)	-3.1	0.2	-2.3	0.8	77.7*	20.0
COc1cc2c(cc1NC(=O)c1cc(-c3ccncc3)nc3ccc(C)cc13)oc1ccccc12	-46.4	0.1	77.9	0.4	86.6*	61.0*
O=C(NCCCn1ccnc1)C1CC(c2cccc(Br)c2)=NO1 (configuration not stated)	-13.0	0.2	0.6	0	85.0*	99.8*
CC(C)C(OC(=O)c1cc2occc2n1C)C(=O)NCc1ccc2c(c1)OCO2 (configuration not stated)	0.2	0.1	2.0	0.3	85.3*	73.7*
Cc1ccccc1-c1nnc(SCc2ccccc2F)o1	5.3	0.9	-4.0	0.9	13.8	8.5
O=C(NCCN1CCOCC1)N1CCOCC1	-9.0	0.7	0.3	0.6	30.4	36.4
SMILES	Mac1 fbg inh	CYP2C9 activ	CD11b adhes enh	CYP2C19 act	CYP2C9 inhib	CYP2C19 inhib
CC12CCC(C(=O)N3CCN(Cc4ccccc4)CC3)(OC1=O)C2(C)C (configuration not stated)	-0.4	0.3	-4.5	0.3	67.4*	71.5*
CCN1CCN(C(=O)c2ccc(Cl)c(S(=O)(=O)N3CCOCC3)c2)CC1	0.5	0.7	-1.4	0.9	28.3	9.7
O=C(CN1CCCCC1)Nc1ccc(NC(=O)c2ccc(Cl)cc2)cc1Cl	·	0.8	·	0.8	15.9	17.9
CCc1nnc(NC(=O)C(=O)NCCOC(=O)c2ccccc2)s1	3.7	0.7	0.5	0.8	34.6	21.9
Cc1noc(C)c1S(=O)(=O)N1CCCC(C(=O)N2CCc3ccccc3C2)C1 (configuration not stated)	34.1	0.5	-3.6	0.3	46.7	73.6*
CC1(C)NC(=O)N(CC(O)Cn2nnc3ccccc32)C1=O (configuration not stated)	-22.9	0.7	-3.0	0.3	33.1	68.7*
CC(NC(=O)CN(C)Cc1nc2ccccc2c(=O)[nH]1)c1ccccc1 (configuration not stated)	18.6	0.7	-1.2	0.7	29.3	31.9
CCn1c(SCC(=O)Nc2cccc(C)c2)nc2c(c1=O)SC(C)C2 (configuration not stated)	4.7	0.2	-3.8	0.6	75.1*	39.0
